KDM5B inh: Primary screen for KDM5B Histone Demethylases FDH-coupled qHTS; 2.6% of 220,000 active; Lysine-specific demethylase 5B (Homo sapiens), Q9UGL1; Potency, µM (titrated, usually from 57.7 µM), hits mostly inhibitors; KDM5B demethylase, FDH-coupled NADH fluorescence (FDH is formaldehyde dehydrogenase); active = well fitted inhibition curve with a large enough effect; note: nearly all actives have a fitted effect of over 70% in size
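Here, H3K4me3 peptide (12.5 µM in substrate mix) is demethylated by KDM5BΔAP, 200 nM final, after 10 min compound exposure. Formaldehyde product is coupled through FDH (0.25 U/mL in mix) to NADH fluorescence; 30-min ΔRFU feeds dose-response curves.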
Each line names hits and unclear results; the compound was inactive in the other large screens. Shown is part of a subset that was picked to be rich in hits.

CCOCc1nnc(NC(=O)C2CC(=O)N(CCc3c[nH]c4ccc(C)cc34)C2)s1 (stereo not given)	none
CC(C)n1nc(OC(C)(C)C(=O)NC2CCC(O)CC2)c2cc(CN3CCOCC3)ccc21 (stereo not given)	KDM5B inh 25µM
O=C(COc1ccccc1-n1cnnc1)NC1CCCc2c1[nH]c1ccccc21 (stereo not given)	none
Cc1cc2oc(C(=O)N(Cc3ccco3)Cc3ccco3)cc(=O)c2cc1Cl	none
COc1ccc(NC(=O)c2cc3c(N4CCSCC4)nc(C)cn3n2)cc1OC	KDM5B inh 28µM
CCCCCCCOc1ccc(COC(=O)c2ccco2)cc1	none
CC(CC(=O)c1ccc(Cl)cc1)CC(=O)c1ccc(Cl)cc1	none
Cc1ccc(NC(=O)COc2ccc3c(C)cc(=O)oc3c2)c(C)c1	none
O=C(CN1C(=O)S/C(=C\c2ccc(F)cc2)C1=O)Nc1ccc2oc(=O)ccc2c1	none
CC(C)(C)c1ccc(C(=O)NCCSc2c[nH]c3ccccc23)cc1	none
O=S(=O)(Nc1ccc(-c2cn3ccsc3n2)cc1)c1ccccc1	none
Cc1ccc2c(C(=O)N3CCCCCC3)cc(NC(=O)C3CC3)cc2n1	KDM5B inh 28.2µM
O=C1Nc2cc(Cl)ccc2C(=O)N2CC[C@H](NS(=O)(=O)c3cccs3)[C@@H]12	none
Cc1cc(C)cc(N2CC(c3nnc(NC(=O)c4cccc(NC(=O)C(C)C)c4)s3)CC2=O)c1 (stereo not given)	none
CCCCn1c(CN2CCc3ccccc3C2)nc2c1c(=O)[nH]c(=O)n2Cc1ccccc1	none
COc1ccccc1C1CC(c2ccccc2NS(C)(=O)=O)=NN1C(=O)c1ccco1 (stereo not given)	none
COc1ccc(C2=NN(C(=O)CN3CCc4cc(OC)c(OC)cc4C3)C(c3ccco3)C2)cc1 (stereo not given)	none
Fc1cccc(NC(=S)NCc2cccs2)c1	none
Cc1ccc2c(C(=O)N3CCCCCC3)cc(NC(=O)C3CCC3)cc2n1	KDM5B inh 31.6µM
O=C1CCCCC1OC(=O)C12CC3CC(CC(Cl)(C3)C1)C2 (stereo not given)	none
COc1ccccc1NC(=O)c1ncoc1-c1cccc(Cl)c1	none
CN(C)C[C@@H]1CN(c2ncccn2)C[C@H]1NS(=O)(=O)c1ccc(Cl)cc1	KDM5B inh 28.2µM
Cc1ccc(SCc2ccc(C(=O)Nc3c(C)cccc3C(C)C)cc2)cc1	none
CN(C)CCNC(=O)Cc1c[nH]c2ncc(-c3ccccc3)cc12	KDM5B inh 35µM
N[C@H]1CCN2C(=O)c3cc(-c4ccccc4F)ccc3NC(=O)[C@H]12	none
Brc1ccccc1/C=N/Nc1ccc2ccccc2c1	none
Cc1nc2c(s1)C[C@@H]1[C@](C)(CO)[C@H](O)CC[C@@]1(C)[C@@H]2CC(=O)NCc1cccnc1	none
CCCN1C(=O)CCc2cc(NS(=O)(=O)c3cc(C)ccc3C)ccc21	none
Cc1noc(-c2nc(Cc3cccc(F)c3)no2)n1	none
CSC(NS(=O)(=O)c1cccs1)=C(c1nc2ccccc2s1)c1nc2ccccc2s1	none
Cc1cc(C)c2c(n1)SCC(=O)N2CCCC(=O)NCc1ccccc1Br	none
Cc1cc(C(=O)N[C@H]2CCOC[C@H]2C2CCOCC2)cc(C)n1	none
COc1ccc(CN(C)Cc2cc(=O)oc3ccc(C)cc23)cc1	none
COc1cccc(-c2nccc3c(=O)cc(N(C)C)oc23)c1	KDM5B inh 31.6µM
COc1ccc(NC(=O)c2cc3n(n2)CC(c2ccc(Cl)cc2)OC3)cc1 (stereo not given)	none
COc1ccc(-c2nc3c(c(=O)[nH]2)CCN(C(=O)Cc2c[nH]c4ccccc24)C3)cc1	none
Cc1ccc(C)c(C(=O)COC(=O)CCc2c[nH]c3ccccc23)c1	none
Cc1ccc(-c2nonc2NC(=O)c2ccco2)cc1C	none
COc1ccc(Nc2cc3c(cn2)CN(Cc2ccncc2)CCN3)cc1OC	none
COc1ccccc1-c1cc2c(ccn2C)c(C(=O)NCCc2ccccn2)n1	KDM5B inh 35.5µM
Cc1ccc(NC(=O)C(C)N(C)Cc2ccc3c(c2)OCCO3)cc1 (stereo not given)	none
Cn1cccc1C(=O)N1CC[C@@H]2CN(S(C)(=O)=O)[C@@H]2C1	none
N#Cc1cccc(NC(=O)COc2ccc(C(=O)c3ccccc3)cc2)c1	none
COc1ccccc1NC(=O)Cn1ccc2cc(Cl)ccc21	none
CSc1nnnn1-c1c(C)n(C)n(-c2ccccc2)c1=O	none
Cc1[nH]c2ccccc2c1C(=O)C(C)OC(=O)c1ccc(F)cc1Cl (stereo not given)	none
O=[N+]([O-])c1cccc2nc(/C=C/c3ccc(O)cc3)ccc12	none
COc1cc(NC(=O)c2c(-n3cnnn3)sc(C)c2C)cc(OC)c1	none
COc1cccc(CC(=O)N2Cc3ccccc3OC3(CCN(C)CC3)C2)c1	none
Cn1nc(C(=O)NCCN2CCCCCC2)c2c1-c1ccccc1OC2	none
O=C(CCCN1CCCCC1=O)N[C@@H]1[C@@H]2CCO[C@@H]2[C@@H]1C1CCCC1	none
O=C(NCCc1ccccc1)c1cncc(Br)c1	none
Cc1ccc(F)cc1S(=O)(=O)N[C@@H]1CN(c2ncccn2)C[C@H]1CN(C)C	KDM5B inh 25µM
Cc1ccc2c(C(=O)N3CCN(C4CCCCC4)CC3)cc(NC(=O)C3CCC3)cc2n1	KDM5B inh 25.1µM
COC[C@@H]1CN(Cc2cn(C)nc2C)C[C@H]1c1ccncc1	none
